# Screening results deposited in PubChem BioAssay by National Center for Advancing Translational Sciences (NCATS).
# Rows were chosen to be rich in hits. Some 3% of all compounds tested hit in one or more screens of this group.
# KCNH2 WT inh = qHTS for Inhibitors of KCHN2 3.1: Wildtype qHTS; actives 0.37% (n = 340,000); U2OS, BacMam KCNH2, thallium flux FluxOr; stronger effect = lower value; Voltage-gated inwardly rectifying potassium channel KCNH2 (Homo sapiens), Q12809; AID 720551, 2013; activity change, % at 1.84 µM;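 active = maximum activity change below -70%; inconclusive = maximum activity change between -70% and -50%; inactive = maximum activity change above -50%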; note: % is set by controls: 0 for no effect and ±100 for the full control effect
#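 U2OS cells transduced with wild-type KCNH2 virus are loaded with FluxOr dye for 45 min, and thallium flux is measured in kinetic reads before and after stimulation buffer. Rate constants are normalized to DMSO controls.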
# Chronic BCR inh = qHTS Assay to Find Inhibitors of Chronic Active B-Cell Receptor Signaling | ABC-DLBCL IkBa-CBG/CBR reporter, luminescence ratio, 4 h | Potency, µM (series often up to 46.1 µM), inactives show at the highest dose activity change, negative = inhibition, hits mostly inhibitors | actives 0.05% (n = 340,000) | AID 493014, 2011; active = well fitted inhibition curve with a large enough effect in the signal ratio, with a control signal flat, not every such curve was filed as active; inconclusive = small, poorly fitted or top-dose-only effect, or effect the other way, or a change in a side signal; the % refers to the signal ratio;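 note: potency is the fitted concentration of half-maximal effect; plate controls were basal doxycycline-induced cells for no effect and cells given 10 µM MG132 for full effect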
#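 Doxycycline induced both beetle luciferases in TMD8 lymphoma cells; IKK-driven degradation limits the IkappaBalpha-fused green signal, while red luminescence normalises for cell number and nonspecific effects. Compounds tested up to 46 uM, 4 hrs.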
# 12-LOX inh = Primary qHTS assay for inhibitors of human arachidonate 12S-lipoxygenase (ALOX12): Round 2 | actives 1.1% (n = 580,000) | purified 12hLO, xylenol orange hydroperoxide absorbance | Polyunsaturated fatty acid lipoxygenase ALOX12 (Homo sapiens), P18054 | Potency, µM (top dose mostly 108 µM), without a hit: at the highest dose activity change, negative = inhibition, most hits filed as inhibitors; active = well fitted inhibition curve with a large enough effect; inconclusive = small, poorly fitted or top-dose-only effect, or another doubt; inactive = no such curve, though single readings can be large or run the other way; note: potency is the fitted concentration of half-maximal effect; % is set by controls: 0 for no effect and ±100 for the full control effect
# Target sequence (P18054 whole entry, looked up): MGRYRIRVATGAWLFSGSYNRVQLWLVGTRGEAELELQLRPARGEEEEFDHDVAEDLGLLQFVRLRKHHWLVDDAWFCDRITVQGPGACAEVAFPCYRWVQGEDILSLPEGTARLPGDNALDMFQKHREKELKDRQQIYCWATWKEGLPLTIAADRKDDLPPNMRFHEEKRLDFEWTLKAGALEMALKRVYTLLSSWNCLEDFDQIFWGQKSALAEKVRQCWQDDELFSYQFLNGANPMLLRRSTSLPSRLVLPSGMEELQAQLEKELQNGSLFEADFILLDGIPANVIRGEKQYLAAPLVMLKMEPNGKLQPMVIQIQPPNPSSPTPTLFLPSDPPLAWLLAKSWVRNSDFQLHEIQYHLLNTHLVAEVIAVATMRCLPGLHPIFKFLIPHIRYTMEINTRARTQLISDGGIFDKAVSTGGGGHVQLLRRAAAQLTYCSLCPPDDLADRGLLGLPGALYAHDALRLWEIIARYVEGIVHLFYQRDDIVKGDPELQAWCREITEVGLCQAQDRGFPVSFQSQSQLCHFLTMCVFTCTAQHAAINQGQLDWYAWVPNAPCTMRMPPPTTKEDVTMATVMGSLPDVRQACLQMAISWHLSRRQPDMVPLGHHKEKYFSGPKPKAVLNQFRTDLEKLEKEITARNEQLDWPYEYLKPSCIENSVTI
#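 Purified human 12hLO at 150 nM in 25 mM Hepes, 0.01% Triton X-100, pH 7.0, preincubated 15 min at room temperature with compound. Reaction started with 40 uM arachidonic acid, 30 min at room temperature. Hydroperoxide measured by Fe-xylenol orange, 573/405 nm absorbance ratio.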
# ClpP mod = qHTS Assay for Activators of ClpP | ATP-dependent Clp protease proteolytic subunit (Bacillus subtilis (strain 168)), P80244 | purified B. subtilis ClpP, FRET peptide cleavage, 20 min | Potency, µM (top dose mostly 57.5 µM), without a hit: top-dose activity change, negative = active | actives 1.9% (n = 340,000); active = well fitted falling curve with a large enough effect; inconclusive = small, poorly fitted or top-dose-only effect; inactive = no such curve, though single readings can be large or run the other way; note: potency is the fitted concentration of half-maximal effect; the source files actives as falling curves though it sought activators and does not explain the sign; nearly all actives have a fitted effect of over 65% in size
#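 ClpP 10 microg/mL final, pH 8 Tris/KCl buffer with BSA, glycerol, Tween-20; compound pinned in; FRET-FV substrate; RT 20 min; Ex320/Em430; ΔFRET vs ADEP 5.8 microM, DMSO, no enzyme.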
# LDHA block = qHTS assay for inhibitors of human lactate dehydrogenase | activity change, % (values are at about 110 or 230 µM) | actives 0.15% (n = 480,000) | AID 1347041, 2019 | purified LDHA, NADH/diaphorase-resazurin fluorescence; stronger effect = lower value | L-lactate dehydrogenase A chain (Homo sapiens), P00338; in the data active = activity change below about -30%; inconclusive = mostly about -25% to -30%;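 note: plate controls were DMSO wells for no effect and wells without enzyme for full effect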
#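 Enzyme activity of human lactate dehydrogenase 5 (2 nM; 0.06 mM NADH, 0.2 mM pyruvate, 5 min, RT) is measured via a resazurin/diaphorase fluorescence readout of residual NADH.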
# KCNH2 3.1 inh = qHTS for Inhibitors of KCHN2 3.1: Mutant qHTS. AID 720553, 2013. actives 0.95% (n = 340,000). U2OS KCNH2 3.1, thallium flux FluxOr; stronger effect = lower value. activity change, % (tested at about 1.8 µM);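 active = maximum activity change below -70%; inconclusive = maximum activity change from -70% to -50%; inactive = maximum activity change above -50%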;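 note: thallium influx rate constant from kinetic fluorescence after stimulation buffer; % is set by controls: 0 for no effect and ±100 for the full control effect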
#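 Channel expression came from 3.1 mutant virus (1.77 x 10^8 /mL) applied to suspended U2OS cells for 4 h. Flux was tracked with FluxOr dye plus Red40 quencher, and kinetic rate constants normalized to controls.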
# * = called active by the depositor; i = inactive; u = inconclusive; x = no result given; ! = not confirmed by another sample; [ ] = dose if it differs, or a comment.
SMILES,KCNH2 WT inh,Chronic BCR inh,12-LOX inh,ClpP mod,LDHA block,KCNH2 3.1 inh
CSc1nnc(C)c(=O)n1COC(=O)COc1ccccc1C,-4,-11%,-4%,28µM*,-5,-3
CC(CCc1ccccc1)NC(=O)COC(=O)c1ccccc1Br (stereo not given),7,-17%,-1%,0%,-1,3
Cc1ccc(-n2c3nc(=O)[nH]c(=O)c-3cc3c(C)nn(-c4ccccc4)c32)c(C)c1,-151*,-9%,-22%,4%,1,-149*
CC[N+](C)(C)CCN(Cc1ccc(Cl)cc1)c1ccccn1,5,u,0%,28µM*,-15,0
COc1ccc(-c2nn(-c3ccccc3)cc2/C=N/NC(=O)c2ccc(Br)o2)cc1,-1,1%,-22%,32µM*,0,1
COc1ccc(CCNC(=O)CSc2cc(=O)[nH]c(N)n2)cc1OC,8,-2%,6%,-1%,-3,-8
O=C1/C(=C/c2ccc(O)c(O)c2)Oc2cc(O)ccc21,-9,13%,11µM*,2%,4,-1
O=C(NNC(=O)C12CC3CC(CC(C3)C1)C2)c1cccc(O)c1,-14,u,-1%,x,-6,1
COc1ccc(C(CC(=O)O)NC(=O)Cc2ccccc2)cc1OC (stereo not given),1,0%,3%,-4%,0,7
O=C(Cn1nc(N2CCN(c3ccccc3)CC2)ccc1=O)NC1CC1,x,x,u,x,-3,x
O=C(Nc1ccc(CN2CCOCC2)cc1)c1ccc(-c2ccc(Cl)cc2Cl)o1,0,u,u,x,2,-87*
CCCNC(=O)Cn1c(C)ccc(NC(=O)Nc2ccc(OC)cc2)c1=O,x,x,-6%,x,x,x
Nn1c(SCC(=O)N2CCCCCC2)nnc1-c1ccncc1,3,8%,3%,0%,0,21
c1ccc(-c2ccccc2-c2nc(-c3cccnc3)no2)cc1,-22,11%,-2%,-2%,-2,0
COc1ccc(-c2sc3ccc(OC)cc3c2-c2ccc(OCCN3CCOCC3)cc2)cc1,6,-5%,x,16µM*,-5,-7
COCCCN1C(=O)C(=O)/C(=C(/O)c2ccc(S(=O)(=O)N3CCCCC3)cc2)C1c1ccc(O)c(OC)c1 (stereo not given),-10,-1%,u,x,0,4
Cc1cc(C(=O)N[C@@H]2CN(c3ncccn3)C[C@H]2CO)n(C)n1,x,x,24%,x,x,x
O=C(c1ccc2nccnc2c1)N1CCN(Cc2ccc3c(c2)OCO3)CC1,-3,-3%,-19%,-2%,-1,-87*
C=CC[n+]1c(C)csc1Nc1ccc(C(=O)O)cc1,x,5%,-17%,1%,-2,-79*
Cn1cc(C(=O)c2ccc(Cl)cc2Cl)cc1C(=O)N/N=C(\N)COc1ccc(Cl)cc1,9,u,1%,x,-15,-73*
Cc1nc(C)c(C(=O)N2CCCN(Cc3ccncc3)C(c3ccccc3)CC(=O)NCC2)s1 (stereo not given),x,x,13%,x,x,x
COc1cc(NS(=O)(=O)c2ccc(NC(=O)c3ccc(OC)c(Br)c3)cc2)nc(OC)n1,x,x,u,-3%,-50*,x
O=C(NCCCN1CCN(c2ccc(F)cc2)CC1)Nc1ccccc1Cl,x,x,-19%,-3%,-3,x
Cc1ccc(OCCCOc2ccc(Cl)cc2/C=N/NC(=O)c2ccccc2)cc1C,x,x,4%,x,1,x
COc1ccccc1C1/C(=C(/O)c2ccccc2)C(=O)C(=O)N1CC(C)O (stereo not given),10,1%,3.5µM*,0%,-1,15
SMILES,KCNH2 WT inh,Chronic BCR inh,12-LOX inh,ClpP mod,LDHA block,KCNH2 3.1 inh
C=CCNC(=O)Cc1ccc(N(Cc2cccc(F)c2)C(=O)c2ccco2)cc1,x,x,52%,x,x,x
COc1ccc(-n2nc3n(c2=O)CCN([S+](=O)([O-])c2ccccc2)C3)cc1,x,x,9%[6.33 µM],x,x,x
COc1cc(OC)c(OC)cc1CN1CCN(Cc2cccn2C)CC1,-122*,0%,u,1%,-21,10
COc1ccccc1CN(Cc1cccs1)C(=O)Cc1n[nH]c(=O)c2ccccc12,x,x,u,x,-4,x
O=[N+]([O-])c1cc(C(F)(F)F)ccc1-n1nnc2ccccc21,-20,u,13%,u,-6,1
COc1ccc(-c2cnc(C)o2)cc1S(=O)(=O)Nc1ccc(C)c(F)c1,x,x,50µM*!,-3%,6,x
COc1ccc(/C=C/C(=O)NC(=S)Nc2ccc(N3CCN(C(C)=O)CC3)cc2)cc1,-174*,-11%,32%,1%,0,10
COc1ccc(C[C@H]2CN3C(=NC[C@@H]3Cc3ccccc3)N2CCNC(=O)CCC2CCCCC2)cc1,-145*,u,u,-1%,4,u
COc1ccc(CNC(=O)C(=O)Nc2ccc(C)cc2C)cc1,x,x,29%,x,-31*,x
CS(=O)(=O)N1CCN(C2C3CC4CC(C3)CC2C4)CC1 (stereo not given),-5,10%,-17%,-2%,-32*,12
O=C(O)c1c(Cl)c(Cl)c(Cl)c(Cl)c1C(=O)N1CCCCCC1,-16,-6%,-3%,32µM*,-8,-22
COc1ccccc1-c1sc2ccccc2c1-c1ccc(OCCN2CCCCC2)cc1,0,u,x,32µM*,-2,u
Cc1ccc2[nH]c(=O)c(CNC(C)(C)C)cc2c1,11,0%,4%,14µM*,-2,-25
Cc1ccc(NC(=O)CSCc2nc3ccccc3c(=O)[nH]2)cc1,x,x,11%,x,4,x
O=C(O)c1coc(Br)c1,x,x,-31%,x,-1,x
COc1cccc2[nH]c3c(N4CCCCC4)ncnc3c12,5,u,-28%,28µM*,1,7
O=C1C=C(O)c2cccc(O)c2C1=O,4,u,35µM*,3%,16,3
CC1(C)CC(NC(=S)NC2CCCC2)CC(C)(C)N1,x,x,4%,x,-7,x
C=CCN(CC=C)S(=O)(=O)c1ccc(NC(=S)NC(=O)c2ccc(-c3ccccc3)cc2)cc1,-2,0%,3.2µM*,-8%,-8,7
O=CN1CCCNCC1,x,x,23%,x,2,x
COc1ccc(-c2cc(C(F)(F)F)nc(NC3CCCC3)n2)cc1OC,-6,u,10%,35µM*,3,-18
